Data taken from ChEMBL document CHEMBL3988442, “University of Dundee, Small-Polar-MMV Screening Library” (2021).

Each compound was assayed against AMP-activated protein kinase, AMPK (Homo sapiens) (UniProt P54646+O43741+P54619+Q9UGJ0+Q9Y478+Q13131+Q9UGI9) (assay: AMP-dependent Kinase enzyme assay. An in vitro enzyme assay that detects ADP turnover that is directly proportional to AMPK activity. This uses naive AMPK that is activated during the assay with MK-8722). Settings: 30 µM.
Assay type: functional
Design: scale not given: direction of the effect not stated beside the values

SMILES	Percent Effect
CC(C)c1cc(C(=O)NCCc2nc(-c3ccncc3)n[nH]2)[nH]n1	39.1%
Cc1nsc(N2CCN(CC(=O)N(C3CC3)C(C)C3CC3)CC2)n1 (centres undefined)	7.84%
CCC[C@@H]1CN(Cc2cc(C#N)n(C)c2C)C[C@H]1NS(C)(=O)=O	-87.1%
CCCc1nnc(N2CCC(C3CCN(C)CC3)CC2)o1	-1.66%
Cc1noc(CCCc2nc(C3CCOC3)no2)n1 (centres undefined)	10.8%
Cc1nnc(NC(=O)c2c3c(nn2C2CCS(=O)(=O)C2)CCC3)s1 (centres undefined)	-6.11%
CCCc1ccc(CN2CCC3(CCC(=O)N(CCO)C3)CC2)o1	12.9%
CC(=O)c1ccc(-c2cnn(CC(=O)Nc3cc(C)nn3C)c2)nc1	0.263%
O=C(NCC1CCS(=O)(=O)C1)N(Cc1ccncc1)C1CC1 (centres undefined)	-5.47%
CC(C)c1ccc(CN2CCCC3(CC2)CN(C)C(=O)O3)cc1 (centres undefined)	9.6%
CCNC(=O)C1CCN(Cc2ccccc2OCC(F)(F)F)CC1	-3.27%
Cn1ccc(C(=O)N2CCC(Cc3ccc4ncccc4c3)CC2)n1	15.1%
CCC1c2ccccc2CCN1CCNS(C)(=O)=O (centres undefined)	-4.87%
Cc1cnc(Nc2cccc(C3CCCN3Cc3cn(C)nc3C)n2)s1 (centres undefined)	21.4%
CCc1nc(CSc2nnc(N)n2C2CC2)no1	7.62%
O=C(COc1ccc(-n2cccn2)nn1)N1CCCC1	3.54%
CCCN(CC(=O)N(C)C)C(=O)c1ccc(-c2nc(C)cs2)cc1	4.25%
O=C(Cc1c(F)cccc1Cl)Nc1cc(N2CCCC2)ncn1	4.4%
Cc1cccc(C(C)C)c1NC(=O)CN(C)C(C)c1nccs1 (centres undefined)	-7.09%
COc1cc(NC2CCCN(c3ncccn3)C2)cc(OC)c1 (centres undefined)	-64.1%

SMILES	Percent Effect
CCC(C)NC(=O)Nc1cccc(OCC#N)c1 (centres undefined)	-0.326%
COC(=O)CSCc1noc(-c2ccc(Cl)cc2)n1	-9.28%
COCC(=O)N1CCN(C(C)c2ncc(-c3ccccc3)o2)CC1 (centres undefined)	2.58%
Cc1cc(C(=O)N2CC[C@](C)(O)[C@H](C)C2)c(C)n1C	-6.41%
CN(CCc1cccc2ccccc12)Cc1nc(N)nc(N(C)C)n1	-2.41%
CN(Cc1cnc(N)nc1)C(=O)C1CCN(C(=O)C2CCCC2)CC1	-0.173%
Cc1cc(C)n(C2CN(CCC(=O)NCCc3ccccc3)C2)n1	2.98%
CNC(=O)Cc1ccccc1NC(=O)N[C@H]1c2ccccc2C[C@H]1O	0.934%
CN(CCc1noc(C2CC2)n1)C(=O)CN1C(=O)COc2ccccc21	-1.86%
N#Cc1ncn(CC(=O)N2CCCC2c2cccs2)n1 (centres undefined)	-12%
CC(NCc1cnc(N2CCOCC2)s1)c1ccc(Cl)s1 (centres undefined)	9.15%
CC(C)(C)c1ccc(C(=O)C2CCCN(C(=O)CNS(C)(=O)=O)C2)cc1 (centres undefined)	0.896%
CCC(=O)Nc1cccc(OCC(=O)N(C)CCCC2CCCO2)c1 (centres undefined)	11.8%
Cc1n[nH]c(C)c1CCNC(=O)Nc1ccc(S(C)(=O)=O)cc1	4.13%
CC(NCc1cnc(N2CCOCC2)nc1)c1ccc(Cl)s1 (centres undefined)	10.3%
CCNc1ncc(C(=O)NCc2csc(-c3ncccn3)n2)cn1	3.97%
O=C(NCC(F)(F)F)c1ccc(-n2cccn2)nn1	0.877%
CCCS(=O)(=O)N1CCCN(CCCOC)CC1	11.7%
Cn1cc(N2CCN(c3ccc(C#N)cc3Br)CC2=O)cn1	-4.14%
